Measurements published in PubChem BioAssay (NCATS).
Records with an inconclusive call do not appear. A number with no mark means an inactive call. Active and inactive are the calls of the source. Calls follow the shape of the dose curve; as a rule, active = well fitted inhibition curve with a large enough effect; inconclusive = small, poorly fitted or top-dose-only effect; inactive = flat fitted curve, though single readings scatter.

How the values were obtained:
[1] = test system: CRL-7250; experiment: Cytotoxic Profiling of Annotated Libraries Using Quantitative High-Throughput Screening (AID 1296008); settings: Five cell lines viability, CellTiter-Glo ATP luminescence, 48-72 h; max response: stronger effect = lower value; also: nearly all actives have a fitted effect of over 60% in size
Method in brief: (§1)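 Cells exposed to compounds for 48 or 72 hr at 37 degrees Celsius. Viability read as ATP-coupled luminescence with CellTiter-Glo after 10 min at room temperature.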

[2] = test system: HEK293; experiment: as above; settings: Five cell lines viability, CellTiter-Glo ATP luminescence, 48-72 h; max response: stronger effect = lower value
Method in brief: as §1
% is scaled to controls: 0 for no effect and ±100 for the full control effect; potency is read from the fitted curve at half-maximal effect.

Work on `CC1CCC23COC(=O)C2=CC(O)CC3C1(C)CCC1=CC(O)OC1=O` (stereo not drawn) yielded a max response [1] of -0.17% and a max response [2] of 1.91%.

With `O=C(CSc1nc2c(c(=O)n1-c1ccccc1)SCC2)Nc1ccc(-c2ccccc2)cn1` the Potency [1] was 231 nM (active) and the Potency [2] was 41.1 nM (active).

With `COc1ccc(CNC(=O)c2cc(-c3cncc(C)c3)ncc2-c2nccs2)nc1OC` the outcome [1] was “inactive” and the max response [2] was -57.9%.

`CC(C)(C)NC(=O)[C@@H](c1cccnc1)N(C(=O)c1ccco1)c1ccc(C(C)(C)C)cc1` showed a max response [1] of 4.34% and a max response [2] of -16.3%.

With `CC/C=C\C/C=C\C/C=C\CCCCCCCC(=O)OCC(O)COC1OC(CO)C(O)C(O)C1O` (stereo not drawn) the max response [1] was -2.54% and the max response [2] was -1.09%.

`C[C@@H]1C(=O)OC[C@H]2C(C(=O)O)=C[C@@H]3CC(C)(C)C[C@]312` was tested, and the outcome [1] was “inactive” and the max response [2] was 4.25%.

`C[C@H](C/C=C/C(C)(C)O)[C@H]1CC[C@@]2(C)[C@@H]3[C@@H](O[C@@H]4O[C@H](CO)[C@@H](O)[C@H](O)[C@H]4O)C=C4C(CC[C@H](O)C4(C)C)[C@]3(C=O)CC[C@]12C` (stereo partly drawn) showed a max response [1] of -2.26% and a max response [2] of -5.89%.

For `CNS(=O)(=O)c1ccccc1Nc1nc(Nc2ccc(N3CCN(C)CC3)cc2OC)ncc1Cl`, the Potency [1] was 1460 nM (active) and the Potency [2] was 1300 nM (active).

`CC1CCC2(C(=O)O)CCC3(C)C(=CCC4C5(C)CCC(O)C(C)(CO)C5CCC43C)C2C1(C)O` (stereo not drawn) showed a max response [1] of 0.977% and a max response [2] of -24.2%.

In the case of `COC(=O)C1(C)CCC2(C(=O)O)CCC3(C)C(=CCC4C5(C)CC(O)C(OC6OCC(O)C(O)C6O)C(C)(CO)C5CCC43C)C2C1` (stereo not drawn), the max response [1] is reported as 3.48% and the max response [2] is reported as 0.887%.

`COc1cc(O)cc(C)c1C(=O)O[C@H]1[C@@H](OC(C)=O)[C@H](n2ccc(=O)[nH]c2=O)O[C@@H]1CO` was tested, and the outcome [1] was “inactive” and the max response [2] was 4.85%.

Molecule `CC1(C)CC[C@]2(C(=O)O[C@@H]3O[C@H](CO)[C@@H](O)[C@H](O)[C@H]3O)CC[C@]3(C)C(=CCC4[C@@]5(C)C[C@@H](O)[C@H](O)[C@@](C)(CO)C5CC[C@]43C)C2[C@@H]1O` (stereo partly drawn) has a max response [1] of 1.08% and a max response [2] of -3.93%.

`CC1=CC(=O)C2C(C)(C)CCC[C@]2(C)[C@H]1CO` (stereo partly drawn) showed a max response [1] of -14.4% and a max response [2] of 1.55%.

`Cc1ccc(-c2ccc3c(ccc4sc5c(c43)NC[C@@H](C)NC5=O)n2)cn1` was tested, and the outcome [1] was “inactive” and the max response [2] was -21.3%.

In the case of `NC(=O)c1cnc(NCCc2ccc(O)c(Cl)c2)nc1NCc1ccccc1`, the Potency [1] is reported as 7310 nM (active) and the Potency [2] is reported as 6510 nM (active).

In the case of `CC(=O)O[C@@H](CO[C@@H]1O[C@H](CO)[C@H](O)[C@H](O)[C@H]1O)[C@]1(C)C=C2CC[C@@H]3C(C)(C)[C@@H](O)CC[C@@]3(C)[C@@H]2CC1`, the max response [1] is reported as -3.06% and the max response [2] is reported as -1.31%.

With `CNC(=S)NS(=O)(=O)c1cc(CCNC(=O)c2cc(Cl)ccc2OC)ccc1OC` the max response [1] was 3.39% and the max response [2] was 0.225%.

In the case of `CC1OC(O[C@H]2CC[C@@]3(C)C(CC[C@]4(C)C3CC=C3C5CC(C)(C)CC[C@]5(C(=O)OC5OC(CO)C(OC6OC(COC7OCC(O)C(O)C7O)C(O)C(O)C6O)C(O)C5O)CC[C@]34C)C2(C)C)C(O)C(O)C1OC1OCC(OC2OCC(O)C(O)C2O)C(O)C1O` (stereo partly drawn), the max response [1] is reported as -5.53% and the max response [2] is reported as 1.98%.

`NC(=O)[C@H]1CCS[C@@H]2C[C@]3(CCCN3C(=O)Cc3ccc(NC(=O)COc4ccc(Cl)cc4Cl)cc3)C(=O)N12` was tested, and the max response [1] was -14.3% and the Potency [2] was 7410 nM (active).

With `CC(C)=CCC/C(C)=C/CO[C@@H]1O[C@H](CO)[C@@H](OC(=O)/C=C/c2ccc(O)cc2)[C@H](O[C@@H]2O[C@@H](C)[C@H](O)[C@@H](O)[C@H]2O)[C@H]1O` the max response [1] was 0.478% and the max response [2] was 1.83%.

With `CN(C)c1nc(NC2CCC(NCCc3ccc(Br)cc3OC(F)(F)F)CC2)nc2ccccc12` (stereo not drawn) the Potency [1] was 18400 nM (active) and the Potency [2] was 5170 nM (active).

Work on `C=CC1(C)C=C2C(=O)OC(=O)C3=C(CCCC3(C)C)C2(O)CC1` (stereo not drawn) yielded a max response [1] of -0.556% and a max response [2] of -14.3%.

In the case of `Cc1ccc([N+](=O)[O-])cc1S(=O)(=O)N(C)/N=C/c1cnc2ccc(Br)cn12`, the Potency [1] is reported as 82 nM (active) and the Potency [2] is reported as 103 nM (active).

`CC1CC(=O)C2=C(CCC3(O)C(O)c4c(O)cccc4C(=O)C23O)C1` (stereo not drawn) showed a max response [1] of -7.17% and a max response [2] of -13.5%.
